Source: the supplement of paper PMC13380429

System: Vero E6 infected with SARS-CoV-2
Test: inhibition of SARS-CoV-2 cytopathic effect; higher = more antiviral protection, active = above 15
Details: 48 h

Measured: inhibition of SARS-CoV-2 cytopathic effect

Cn1cc(C2=C(c3cn(C4CCN(Cc5ccccn5)CC4)c4ccccc34)C(=O)NC2=O)c2ccccc21 [enzastaurin]
inactive: 1 nM 0.18% | 8.33 nM 1.89% | 100 nM 1.4% | 833.33 nM 1.31% | 10000 nM 3.94%

O=C(CCCCCCCn1cc(-c2cccnc2)nn1)Nc1ccccc1-c1ccccc1
inactive: 1 nM 0.38% | 8.33 nM -1.7% | 100 nM -14.1% | 833.33 nM -14.7% | 10000 nM -12.8%

Cc1cc(Nc2ccc(NC(=O)c3ccc(Nc4ccnc5ccccc45)cc3)cc2)nc(N)n1
active: 10000 nM 20.3%
inactive: 1 nM -1.09% | 8.33 nM 0.62% | 100 nM 2.48% | 833.33 nM 3.69%

CCn1c(N)c(C(=O)NC)c(=O)c2ccc(C#C[C@@](C)(O)COC)nc21
inactive: 1 nM 0.13% | 8.33 nM -0.62% | 100 nM -1.69% | 833.33 nM 0.68% | 10000 nM 6.9%

CCCN1CCN(c2ccc(C(=O)NC3(C(=O)NCC#N)CCCCC3)cc2)CC1 [balicatib]
inactive: 1 nM 3.8% | 8.33 nM 0.96% | 100 nM -1.9% | 833.33 nM 0.29% | 10000 nM 10.8%

CN1C(=O)N(c2cc(Cl)cc(Cl)c2)C(=O)[C@]12CN(Cc1cc(C(=O)O)cs1)C[C@H]2c1ccc(C#N)cc1
inactive: 1 nM -1.94% | 8.33 nM 0.44% | 100 nM 1.44% | 833.33 nM 0.49% | 10000 nM -0.22%

Cc1cc(Nc2nc(N[C@@H](C)c3ncc(F)cn3)ncc2Cl)[nH]n1
inactive: 1 nM -1.19% | 8.33 nM -0.46% | 100 nM -0.68% | 833.33 nM 0.25% | 10000 nM 0.25%

Cc1cccc(C)c1NC(=O)C1CCCCN1C (stereo not given) [mepivacaine]
inactive: 1 nM -3.62% | 8.33 nM -1.78% | 100 nM -2.27% | 833.33 nM -0.18% | 10000 nM 0.81%

CC(C)CCC[C@@H](C)[C@H]1CC[C@H]2[C@@H]3CC=C4C[C@@H](O)CC[C@]4(C)[C@H]3CC[C@]12C [cholesterol]
inactive: 1 nM -1.33% | 8.33 nM 1.96% | 100 nM 1.08% | 833.33 nM -1.83% | 10000 nM 2.29%

O=C(O)Cn1c(C(=O)Nc2nc(-c3ccccc3Cl)cs2)cc2ccccc21
inactive: 1 nM 0.3% | 8.33 nM -0.21% | 100 nM 0.61% | 833.33 nM -0.36% | 10000 nM -0.66%

O=C(Nc1cccnc1)c1cc(-c2ccnc(F)c2)ccc1OCc1ccccc1
inactive: 1 nM 2.42% | 8.33 nM -0.98% | 100 nM 4.16% | 833.33 nM 4.08% | 10000 nM 3.44%

N[C@@H](CS)C(=O)O [L-cysteine]
inactive: 1 nM 1.7% | 8.33 nM -1.19% | 100 nM -0.65% | 833.33 nM -1.16% | 10000 nM -5.76%

Nc1n[nH]c2nnc(-c3c(-c4ccccc4)nn4ccccc34)cc12
inactive: 1 nM 0.55% | 8.33 nM -0.27% | 100 nM -1.29% | 833.33 nM 1.74% | 10000 nM -2.81%

Nc1ncnc(Nc2ccc(Cl)cc2)n1 [chlorazanil]
inactive: 1 nM 0.82% | 8.33 nM -0.51% | 100 nM -1.09% | 833.33 nM -1.03% | 10000 nM -2.14%

O=C(CCCCCCC(=O)Nc1cccnc1)NO [pyroxamide]
inactive: 1 nM 0.71% | 8.33 nM -1.1% | 100 nM 0.72% | 833.33 nM -1.43% | 10000 nM -5.97%

COc1nc(C)nc(Cl)c1NC1=NCCN1 [moxonidine]
inactive: 1 nM -0.54% | 8.33 nM 1.98% | 100 nM -1.9% | 833.33 nM -2.44% | 10000 nM -1.74%

Cc1ccc(/C=C2\CNC/C(=C\c3ccc(C)cc3)C2=O)cc1
inactive: 1 nM -3.15% | 8.33 nM -1.97% | 100 nM -0.54% | 833.33 nM -0.34% | 10000 nM 0.13%

OCCNCCCOc1cccc(Cl)c1Cl
inactive: 1 nM 1.41% | 8.33 nM 0.45% | 100 nM 1.26% | 833.33 nM 0.42% | 10000 nM -19.6%

O=C1c2cc(Cl)ccc2OC2CCON12 (stereo not given) [seclazone]
inactive: 1 nM -0.24% | 8.33 nM 1.68% | 100 nM 1.79% | 833.33 nM 0.75% | 10000 nM 1.99%

N#C/C(=C\c1cn(-c2ccccc2)c2ccccc12)C(=O)O
inactive: 1 nM -0.26% | 8.33 nM -0.12% | 100 nM -0.58% | 833.33 nM 1.6% | 10000 nM -2.52%
